IMPase inh: cell-permeable inhibitors of inositol monophosphatase (IMPase); AID 901; CHO-M1 cells, IP1 accumulation, HTRF TR-FRET ratio; 120,000 tested, under 10 active; P97697; inhibition (IP1 accumulation), % at 46.1 µM; active = well fitted curve in the direction sought with a large enough effect in the signal ratio, not every such curve was filed as active; inconclusive = small, poorly fitted or top-dose-only effect, or a change in a side signal; inactive = no such curve, though single readings can be large or run the other way; the % refers to the signal ratio;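 also: cells stimulated with carbachol in lithium chloride buffer; plate controls were DMSO basal wells for no effect and reference inhibitor wells for full effect; higher means more IMPase inhibition seen as more IP1 and lower FRET ratio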
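In this qHTS, compounds (final up to 46 uM) act on CHO-M1 cells that are then activated through the M1 receptor with carbachol, in pH 7.4 buffer containing 50 mM LiCl, for 30 min. IP1 accumulation is quantified by the IP-One immunoassay.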
p53ts 32C tox: cytotoxicity in p53ts cells at permissive temperature; H1299-p53A138V at 32C, ATP luminescence viability, 24 h; Potency, µM (doses to about 46.1 µM), for inactives: top-dose activity change, negative = cytotoxicity, hits mostly cytotoxic; 130,000 compounds, 0.93% hits;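 also: potency is read from the fitted curve at half-maximal effect; 0% = DMSO and -100% = full killing by reference compound; nearly all actives have a fitted effect of over 55% in size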
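Viability by ATPlite luminescence after 24 h compound treatment (up to 46 uM) at the permissive 32C. Cells are H1299 carrying p53 A138V. Scale runs from DMSO basal to 100 uM tamoxifen as full kill; AC50 from Hill fits.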
p53ts 39C kill: cytotoxicity in p53ts cells at nonpermissive temperature. H1299-p53A138V viability at 39C, ATP luminescence, 24 h. Potency, µM (series often up to 46.1 µM), inactives show at the highest dose activity change, negative = cell killing, actives largely listed as cytotoxic. AID 902. 130,000 compounds, 1.5% hits; also: potency is read from the fitted curve at half-maximal effect; % is scaled to controls: 0 for no effect and ±100 for the full control effect; nearly all actives have a fitted effect of over 55% in size
IkB signaling: suppresses IkB signaling in ABC-DLBCL reporter cells; ABC-DLBCL IkBa-CBG/CBR dual luciferase ratio, 4 h; response scale: scaled: untreated 0%, proteasome inhibitor 100%; Potency, µM (highest dose often 57.1 µM), for inactives: top-dose IkBa stabilization activation; 110,000 compounds, 0.04% hits; AID 445; active = well fitted curve in the direction sought with a large enough effect in the signal ratio, not every such curve was filed as active; inconclusive = small, poorly fitted or top-dose-only effect, or a change in a side signal; the % refers to the signal ratio;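 also: potency is read from the fitted curve at half-maximal effect; the direction sought is a rising ratio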
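Luminescence ratio of IκBα-fused green versus native red beetle luciferase in OCI-Ly3 cells, 4 h post-doxycycline with compound; red signal alone, scaled from basal (0%) to zero light (-100%), flagged nonspecific or cytotoxic effects.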
FLuc inh: blocks Photinus pyralis firefly luciferase activity. purified firefly luciferase, luminescence, 8 min. AID 411. 72,000 compounds, 2.2% hits. P08659. Potency, µM (doses to about 57.1 µM), without a hit: top-dose activity change, negative = inhibition, hits mostly inhibitors; also: potency is read from the fitted curve at half-maximal effect; % is scaled to controls: 0 for no effect and ±100 for the full control effect; nearly all actives have a fitted effect of over 40% in size
Target sequence (P08659 whole entry, looked up): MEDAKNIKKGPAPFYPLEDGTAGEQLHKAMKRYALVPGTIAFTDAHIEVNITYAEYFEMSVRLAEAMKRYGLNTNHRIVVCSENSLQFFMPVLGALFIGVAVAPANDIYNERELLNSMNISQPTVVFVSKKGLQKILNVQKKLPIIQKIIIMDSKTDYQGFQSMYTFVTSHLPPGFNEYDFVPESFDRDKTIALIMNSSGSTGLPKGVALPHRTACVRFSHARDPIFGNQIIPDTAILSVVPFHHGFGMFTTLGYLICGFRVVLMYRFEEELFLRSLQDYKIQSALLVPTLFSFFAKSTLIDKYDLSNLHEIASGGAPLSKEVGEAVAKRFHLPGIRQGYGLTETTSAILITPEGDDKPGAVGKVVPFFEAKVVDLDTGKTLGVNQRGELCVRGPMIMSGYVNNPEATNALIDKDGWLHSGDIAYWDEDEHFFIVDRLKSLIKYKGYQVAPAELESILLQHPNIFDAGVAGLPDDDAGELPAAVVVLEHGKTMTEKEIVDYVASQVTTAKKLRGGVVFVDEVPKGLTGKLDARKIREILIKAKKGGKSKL
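Here, luciferase activity is measured as luminescence following an 8 min room-temperature reaction at 10 uM ATP, pH 7.2. Every library sample is titrated.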
Peg3 imprint: genomic imprint erasure induction | 110,000 compounds, 0.02% hits | AID 1948 | Potency, µM (titrated, usually from 60.7 µM), for inactives: top-dose activity change, positive = activation, hits mostly activators | mouse ES Peg3-LacZ reporter, beta-gal luminescence, 40 h; also: potency is read from the fitted curve at half-maximal effect
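Imprint erasure is scored as LacZ activity from the silenced maternal Peg3 allele in feeder-free female ES cells cultured 40 h with LIF. Luminescence is normalized to in-plate negative controls and fitted to the Hill equation.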
Active calls of the source: *; ? = inconclusive; . = no result given; [ ] = dose if it differs, or a comment. The full list was thinned out, with hits kept by preference. Unless noted, calls follow the shape of the dose curve; as a rule, active = well fitted curve in the direction sought with a large enough effect; inconclusive = small, poorly fitted or top-dose-only effect, or another doubt; inactive = no such curve, though single readings can be large; an effect the other way counts as inactive or inconclusive.

SMILES	IMPase inh	p53ts 32C tox	p53ts 39C kill	IkB signaling	FLuc inh	Peg3 imprint
Nc1ncnc2c1ncn2[C@@H]1CCCO1	-2	34%	13%	6%	3%	.
O=S(=O)(c1ccccc1)c1nc(-c2ccc(F)cc2)oc1N1CCCCCC1	3	5%	12%	?	.	-21%[10.9 µM]
CN(Cc1ccccc1)C(=O)CSc1nc2ccccc2n1Cc1ccccc1F	.	7%	-7%	?	.	-3%[10.9 µM]
O=C(c1ccc(Cc2nc3ccccc3[nH]2)cc1)N1CCCCC1	.	1%	2%	.	.	.
COc1cccc(-c2cc(C(=O)Nc3ccccc3SC)no2)c1	10	-9%	-15%	?	20µM*	-25%
CCCCN(CC)S(=O)(=O)c1ccc(C(=O)Nc2nnc(CSC)o2)cc1	-1	-26%	25µM*	5%	3%	-30%
COc1ccc(CCN(C)CCCOc2ccc(S(=O)(=O)c3[nH]c4ccccc4c3C(C)C)cc2)cc1OC	4	25µM*	13µM*	?	1%	-29%
COc1ccc(NC(=O)N2CCCc3ccccc32)cc1	-6	-17%	-22%	-4%	-2%	-45%
CCOc1ccc(-c2cc(C(=O)NCCCN3CCN(CC)CC3)c3ccccc3n2)cc1	2	13µM*	13µM*	-1%	13µM*	-14%
CN1c2cc3c(cc2N=C(c2ccc(C(=O)O)cc2)c2ccccc21)C(C)(C)CCC3(C)C	.	-76%	?	.	.	-26%
Cc1ccc(OCCSc2nc3ccc(NC(=O)COc4ccc(F)cc4)cc3s2)cc1	.	0%	10µM*	-3%	.	-10%[10.9 µM]
CCCCN1C(=O)c2[nH]nc(-c3ccccc3O)c2C1c1ccc(OCc2ccccc2)cc1 (stereo unspecified)	.	24%	13µM*	?	.	-9%[10.9 µM]
COc1ccc2c(c1OC)C(=O)N(c1cccc(C)c1)C2	8	7.9µM*	5µM*	3%	7.9µM*	-50%
COc1cccc2[nH]c3c(N4CC(C)CC(C)C4)ncnc3c12 (stereo unspecified)	9	.	.	.	.	.
O=S(=O)(Nc1cccc(-c2ccc(N3CCCCC3)nn2)c1)c1cccs1	.	10µM*	6.3µM*	1%	.	-12%[10.9 µM]
COc1ccc(OCCn2c(=N)n(CCO)c3ccccc32)cc1	4	-2%	-17%	2%	1%	-13%
O=C(Nc1ccc2c(c1)Cc1ccccc1-2)c1ccco1	18	?	?	2%	10µM*	-35%
COC(=O)c1ccc2c(=O)n(CCCCCC(=O)N3CCN(c4ccc(F)cc4)CC3)c(=O)[nH]c2c1	-5	2%	-6%	0%	2%	-6%
CCn1c(=O)cc(OCC(=O)N2CCN(c3ccccc3OC)CC2)c2ccccc21	.	2%	-5%	?	.	-10%[10.9 µM]
Nc1ncnc2c1ncn2[C@@H]1O[C@@H](COP(=O)(O)OP(=O)(O)OP(=O)(O)OP(=O)(O)OC[C@@H]2O[C@@H](n3cnc4c(N)ncnc43)[C@@H](O)[C@H]2O)[C@H](O)[C@@H]1O	1	42%	49%	1%	2%	.
CCOc1ccc(Cl)cc1C1CC(=O)Nc2cc(OC)c(OC)c(OC)c21 (stereo unspecified)	8	-5%	-2%	8%	.	-4%[10.9 µM]
COc1cc(NC(=O)c2csc3c2CCCC3)ncn1	2	?	?	1%	13µM*	-59%
CC(=O)Nc1ccc2oc(-c3ccccc3Br)nc2c1	-1	?	?	0%	10µM*	-69%
CCCCS(=O)(=O)c1oc(-c2ccc(F)cc2)nc1S(=O)(=O)c1ccc(C)cc1	.	13µM*	4µM*	?	.	-37%[10.9 µM]
O=C(CCn1c(=O)c2cccn2c2cccnc21)N1CCN(c2ccc(F)cc2)CC1	.	-7%	0%	0%	.	-11%[10.9 µM]
SMILES	IMPase inh	p53ts 32C tox	p53ts 39C kill	IkB signaling	FLuc inh	Peg3 imprint
CC(=O)N1c2c(cc(Br)cc2S(=O)(=O)NCc2ccccc2Cl)CC1C (stereo unspecified)	.	10%	15%	?	.	20%[10.9 µM]
COc1ccccc1NC(=O)c1cc2ccc3cccnc3c2[nH]1	.	10µM*	7.9µM*	15%	.	-12%[10.9 µM]
Cc1ccc(NC(=O)c2ccco2)cc1C	6	?	?	2%	16µM*	-80%
Cc1c(N=Cc2nc3ccccc3[nH]2)c(=O)n(-c2ccccc2)n1C	5	-3%	-16%	1%	16µM*	-16%
O=C(O)c1cccc(COc2ccccc2Cl)c1	-11	10µM*	13µM*	?	6.3µM*	-96%
O=C(OCc1nc2ccccc2s1)C1CCN(S(=O)(=O)c2cccs2)CC1	?	0%	-5%	2%	32µM*	-6%
Cc1ccc(CN(Cc2ccco2)C(=O)c2oc3c(C)c(C)ccc3c2C)cc1	.	1%	?	?	.	17%[10.9 µM]
CC(C)Cn1c(=O)c2ccccc2n2c(CCC(=O)N3CCN(c4ccccc4)CC3)nnc12	.	6%	-13%	?	.	-7%[10.9 µM]
O=C(O)[C@H](C1NCCS1)N1Cc2ccccc2C1 (stereo partly specified)	.	.	.	.	.	2%[10.9 µM]
Cc1ccc(Cl)cc1N1CCN(CCCNC(=O)c2ccc3nc(N4CCCCC4)sc3c2)CC1	.	-2%	-4%	?	.	-22%[10.9 µM]
CC(=O)Nc1cccc(NC(=O)CSc2ccc(-c3sc(-c4ccccc4)nc3C)nn2)c1	.	14%	7.9µM*	?	.	-20%[10.9 µM]
CC(C)CN1CCCC2(CCN(S(=O)(=O)c3ccccc3)CC2)C1	.	-6%	5%	1%[11.4 µM]	3%[11.4 µM]	.
CCn1cc(C(=O)O)c(=O)c2ccc(Cc3ccccc3)nc21	.	.	.	0%	3%	.
COc1cc(C(=O)Nc2ccc(OCc3cc(=O)n4cccc(C)c4n3)cc2)cc(OC)c1OC	.	?	32µM*	0%	.	-10%[10.9 µM]
CCC(=O)Nc1cccc(-c2nc3ccccc3c(=O)o2)c1	1	13µM*	10µM*	?	?	-48%

High-throughput results (PubChem)
